Data published in ChEMBL document CHEMBL1157539, “Thousands of chemical starting points for antimalarial lead identification” (Nature, 2010).

Each compound was assayed on Plasmodium falciparum (assay: GSK_TCMDC: Inhibition of Plasmodium falciparum Dd2 in whole red blood cells, using parasite LDH activity as an index of growth. Test compounds present at 2uM).
Type: functional

Row | Compound | Inhibition [%]
1 | CCc1c(C(=O)NC2CCC(N3CCC(c4ccccc4OC)CC3)CC2)[nH]c2ccc(OC)cc12 (stereo not given) | 99
2 | CCC(C)NS(=O)(=O)c1ccc2nc(Nc3ccc(C)c(Cl)c3)n(C3CCCCC3)c2c1 (stereo not given) | 98
3 | Cc1nc2c(s1)c(=O)cc(CCc1cccc(F)c1F)n2CC(=O)N(Cc1ccc(-c2ccc(C(F)(F)F)cc2)cc1)C1CCN(C(C)C)CC1.O=C(O)C(O)C(O)C(=O)O | 82
4 | Cc1cc(S(=O)(=O)N2CCCCC(c3ccc(C(F)(F)F)cc3)=N2)c(Cl)cc1Cl | 97
5 | Cc1ccccc1C1CCN(C2CCC(NC(=O)/C=C/c3cccc(Cl)c3Cl)CC2)CC1 (stereo not given) | 23
6 | CCCCCCNc1cc(C)nc(NC(=N)Nc2cccc(C(F)(F)F)c2)n1 | 100
7 | Cl.Oc1ccc(-c2cc(COc3ccccc3C(F)(F)F)c(C3=CCNCC3)cc2COc2ccccc2C(F)(F)F)cc1 | 62
8 | Br.N=C1c2ccccc2CN1CC(=O)c1ccc(Cl)c(Cl)c1 | 16
9 | COc1c(C)[nH]c(C)c(-c2ccc(Oc3cccc(C(F)(F)F)c3)cc2)c1=O | 96
10 | CCCc1ccc(C2CCN(CCCCNC(=O)c3ccc(NC(=O)c4ccc(Cl)cc4)cc3)CC2)cc1 | 100
11 | Cc1cc(N[C@@H](CC(C)C)C(=O)NCCOc2ccccc2)nc(NCC2CCCCC2)n1.O=C(O)C(F)(F)F | 53
12 | COc1ccccc1CCNc1nc(C)cc(N[C@@H](CC(C)C)C(=O)Nc2ccccc2)n1.O=C(O)C(F)(F)F | 76
13 | COc1ccc2nccc([C@@H](O)CN3CCC(NCc4ccc(OC)c(NC=O)c4)CC3)c2c1 | 0
14 | O=C(Nc1cccc(CN2CCCN(Cc3ccc(O)cc3)CC2)c1)c1ccc(Br)cc1.O=C(O)C(F)(F)F | 54
15 | COC(=O)COc1cc(C(=O)NCCCCN2CCC(c3ccc4c(c3OC)CCCC4)CC2)ccc1-c1ccc(Cl)cc1 | 21
16 | COc1ccc(CCN(C)CCOc2ccc(NC(=O)c3cccc4cc5ccccc5nc34)cc2)cc1OC | 99
17 | COc1cccc(CNC[C@@H](O)[C@H](Cc2ccccc2)NC(=O)c2cc(N3CCCC3=O)c3[nH]cc(C(C)C)c3c2)c1 | 98
18 | CC(C)=CCN1CCC(C(=O)Nc2ccc(-c3nc4ccccc4[nH]3)cc2)CC1 | 0

Row | Compound | Inhibition [%]
19 | CCCCCCN(CCCCCC)CC(O)c1cc(-c2ccc(Cl)cc2)nc2c(C)cc(C)cc12 (stereo not given) | 98
20 | CC(C)CCN1CCCN(Cc2cccc(NC(=O)c3ccc(-c4ccccc4)cc3)c2)CC1.O=C(O)C(F)(F)F | 21
21 | COCCOc1cc(C)c(C2CCN(CCCCNC(=O)c3ccc(NC(=O)c4ccc(Cl)cc4)cc3)CC2)cc1C | 30
22 | COc1ccc2ncc(F)c(CCN3CC4CCCC4(CNCc4ccc5c(n4)NC(=O)CS5)C3)c2n1.Cl (stereo not given) | 28
23 | O=C(Nc1nc(-c2cc(F)ccc2F)cs1)c1cncc(Br)c1 | 3
24 | Cl.FC(F)(F)c1ccccc1OCc1cc(-c2ccncc2)c(COc2ccccc2C(F)(F)F)cc1C1=CCNCC1 | 81
25 | CCCNC(=O)Nc1ccc(N(C)c2ccnc(NC3CC3)n2)cc1 | 88
26 | CCCC(CNCc1cccc(OC(F)(F)C(F)F)c1)CNc1cc(=O)c2ccccc2[nH]1 (stereo not given) | 94
27 | N#Cc1cccc(NC(=O)Nc2cccc(-c3ccc(-c4nc5cc(C(F)(F)F)ccc5[nH]4)cc3)c2)c1 | 99
28 | CCOC(=O)N/N=C/[C@H](CCc1ccccc1)NC(=O)[C@H](CC(C)C)NC(=O)c1cc2cccc(OC)c2o1 | 58
29 | CC(C)(CN)c1nc(-c2ccc(Br)c(O)c2)c(-c2ccncc2)[nH]1.Cl | 97
30 | CC(C)(C)c1ccc2[nH]c(-c3ccc(C(=O)NC4CCN(Cc5ccccc5)CC4)s3)nc2c1 | 42
31 | O=C(Nc1ccc(Cl)cc1C(=O)Nc1cccc(F)c1)c1ccc([N+](=O)[O-])cc1 | 54
32 | CN(C)CCCNCc1ccc(-c2ccc(CNCCc3ccccc3)cc2)cc1.O=C(O)C(F)(F)F | 87
33 | COc1ccc2nccc([C@@H](O)CN3CCC(NC(=O)C(c4cc5ccccc5o4)N4CCC(Cc5ccccc5)CC4)CC3)c2c1 (stereo not given in full) | 82
34 | CN1CCN(Cc2cc3cc(NC(=O)/C=C/c4cccc(Cl)c4)ccc3s2)CC1.Cl | 72
35 | CN1CCN(Cc2nc(-c3ccc4c(Nc5ccc(F)c(O)c5)ccnc4c3)cs2)CC1 | 100
